The values that follow come from PubChem BioAssay.

The nature of this assay: compound effects on multiple myeloma cell viability – MM1S, calcein-AM fluorescence, 48 h, basal, profiling panel (AID 1165).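 Further: viability of MM1S multiple myeloma cells under basal unstimulated conditions; test concentration not given here.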 The following applies: higher = more signal.
`COC(=O)C1(Cc2ccccc2)C=C2C(=C(C(C)C)C(=O)C2C)CN1` (stereo unspecified): the z-score is -1.89.

As to `Cc1c(NC(=O)/C(C#N)=C/C=C/c2ccccc2[N+](=O)[O-])c(=O)n(-c2ccccc2)n1C`, the z-score was -3.09.

On to `[N-]=[N+]=NCc1ccccc1C[C@@]1(C(=O)NCCN2CCOCC2)N=C(c2ccc(OCCCO)cc2)O[C@@H]1c1ccccc1N=[N+]=[N-]`, for which the z-score was -1.31.

`C[n+]1ccc(CCCO)cc1`: the z-score was 0.375.

`CN1C(=O)C2C=CC(C(O)c3c(F)cccc3Cl)N(Nc3ccccc3)C2C1=O` (stereo unspecified): the z-score is 0.161.

With `C=C[C@@H](C)[C@H](OC(=O)Nc1ccc(SC)cc1)c1ccc(OCCO)cc1`, the z-score was 0.191.

Turning to `CC(C)C(O)C1C=CC2C(=O)N(C)C(=O)C2N1N(c1ccccc1)c1ccccc1` (stereo unspecified), the z-score is 0.0007.

For the compound `O=C1c2ccccc2[C@](Cc2ccccc2I)(C(=O)NCc2ccccc2)[C@H](c2ccc(CO)cc2)N1C1CCCCC1`, the z-score is -2.3.

Take `CC(=O)n1cc(C(O)C2C=CC3C(=O)N(Cc4ccccc4)C(=O)C3N2n2cnnc2)c2ccccc21` (stereo unspecified): the z-score is -1.12.

With `COc1cc2c(cc1OC)CN(C(=O)[C@H]1[C@@H]3C(=O)O[C@@H](c4ccccc4)[C@@H](c4ccccc4)N3[C@@H](c3ccc(OCCO)cc3)[C@]13C(=O)Nc1ccc(C#CC4(O)CCCCCC4)cc13)CC2`, the z-score is 0.217.

As for `O=c1cccc(-c2ccc(C(F)(F)F)cc2)o1`, the z-score is 0.506.

As for `COc1ccc(C(O)C2C=CC3C(=O)N(Cc4ccccc4)C(=O)C3N2n2cnnc2)c2ccccc12` (stereo unspecified), the z-score is 0.405.

Take `CC(C)(C)OC(=O)CC[C@]1(C(=O)NCCN2CCOCC2)N=C(c2ccc(OCCCO)cc2)O[C@H]1c1ccccc1N=[N+]=[N-]`: the z-score was -0.603.

For `C=CC[C@H](OC(=O)Nc1ccc(OC)cc1)c1ccc(O)c2ccccc12`, the z-score is -2.8.

For `COC(=O)[C@@]1(Cc2ccc(OC)cc2)[C@H]2c3cc(C(=O)N4CCCC4)n(CCc4cc5ccccc5[nH]4)c3C[C@H]2CN1C(=O)c1ccccc1`, the z-score is -0.574.

With `COc1ccc(CCNC(=O)[C@@]2(Sc3ccc(C)cc3)CC(=O)N(Cc3cc(C(F)(F)F)cc(C(F)(F)F)c3)[C@@H]2c2ccc(CO)cc2I)cc1`, the z-score is -1.46.

As for `COc1ccc(C(O)C2C=CC3C(=O)N(C)C(=O)C3N2N2CCCCC2)cc1` (stereo unspecified), the z-score is -0.207.

Take `COc1ccc([Si](C)(C)[C@@H]2[C@@H](CC(=O)N3CCC[C@H]3CO)O[C@]3(C(=O)N(Cc4ccc(N5C(=O)c6cccc7cccc5c67)cc4)c4ccccc43)[C@H]2C)cc1`: the z-score was -2.75.

Consider `O=C1c2ccccc2[C@@]2(Cc3ccccc3N(C3CC3)C2=O)[C@H](c2ccc(CO)cc2)N1C1CCCCC1`, for which the z-score is -0.258.

For the compound `CCOC(=O)C1=CC[C@@H](c2cc(Cl)ccc2Cl)N(S(=O)(=O)c2ccc(C)cc2)[C@H]1c1ccc(OC)cc1`, the z-score is -0.852.

`CC=CC(O)C1C=CC2C(=O)N(C)C(=O)C2N1N1CCCCC1` (stereo unspecified): the z-score was -0.714.

Regarding `C=C(C(=O)CC[C@H](OC(C)=O)c1cccc(OCCO)c1)C(C)C`, the z-score is -0.624.

As to `CC(C)C(=C=CC[C@H](O)c1ccc(OCCO)cc1)C[C@H](O)c1cc(Cl)cc(Cl)c1O`, the z-score is -3.41.

Turning to `COc1ccc(C#Cc2ccc3c(c2)[C@]2(C(=O)N3)[C@H](C(=O)N3CCc4cc(OC)c(OC)cc4C3)[C@H]3C(=O)O[C@H](c4ccccc4)[C@H](c4ccccc4)N3[C@@H]2c2ccc(O)cc2)cc1`, the z-score is -0.229.

Take `CN1C(=O)[C@@]2(CCS(=O)(=O)c3ccccc3)N=C(c3ccc(OCCCO)cc3)O[C@H]2c2ccccc21`: the z-score was -0.624.

Regarding `CC[C@H]1C2=C3C(CC[C@H]4C(OCc5ccc(F)cc5C(F)(F)F)OC[C@](C)([C@@H]34)N(C(=O)OC(C)(C)C)C2)C2COC(=O)OCC21` (stereo partly specified), the z-score is -2.9.

Regarding `Cc1ccc(S[C@]2(C(=O)NCc3ccccc3)CC(=O)N(C(C)C)[C@@H]2c2ccc(CO)cc2I)cc1`, the z-score is -2.35.

As to `Cc1ccc(C(C)CC(O)C2C=CC3C(=O)N(c4ccccc4)C(=O)C3N2Nc2ccc(C(C)C)cc2)o1` (stereo unspecified), the z-score was -1.41.

Consider `COCCOC(=O)N1C(=O)[C@@]2(c3cc(C#Cc4ccc(OC)cc4)ccc31)[C@H](C(=O)NC[C@H](O)c1ccccc1)[C@H]1C(=O)O[C@H](c3ccccc3)[C@H](c3ccccc3)N1[C@@H]2c1ccc(O)cc1`, for which the z-score is -2.08.

Turning to `COCCOC(=O)N1C(=O)[C@@]2(c3cc(C#CC4(O)CCCCCC4)ccc31)[C@H](C(N)=O)[C@H]1C(=O)O[C@H](c3ccccc3)[C@H](c3ccccc3)N1[C@@H]2c1ccc(O)cc1`, the z-score is -2.88.

As for `CC1CC/C=C\[C@H]2OC34C=CCN(C(C)C)C(=O)[C@H]3N(CCCCCO)C(=O)[C@@H]4C2C(=O)O1` (stereo partly specified), the z-score is 1.84.
